# Reference: the supplement of paper PMC8975748
# Structures can show the parent of a compound that is named as a salt. ± gives the standard deviation of the averaged measurements.
# Assays:
# [1] = test system: Saccharomyces cerevisiae BY4741 SeMeCo community; assay: mean cell size (pixel area) (pixels); higher = larger cells; conditions: 10 µM; 24 h; SM minimal medium
# Outline: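 Mean cell pixel area per well was measured in a four-plasmid fluorescent community of Saccharomyces cerevisiae BY4741, where every plasmid complements one auxotrophy and carries a fluorescent marker. Cells from an overnight preculture at OD600 = 1.0 were diluted to OD600 = 0.3 and dispensed at 70 µl into 384-well plates acoustically predosed with drug to a final 10 µM in SM medium. Incubation lasted 24 h, followed by paraformaldehyde fixation, automated confocal imaging and analysis in Harmony. Reported figures are averaged over 3 replicates. Same SeMeCo high-content imaging drug screen: Selleck FDA-approved drugs at 10 µM, 24 h in SM medium, 384-well plates, 3 replicates.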
# [2] = test system: Saccharomyces cerevisiae BY4741 SeMeCo community; assay: z-score of prototroph abundance vs DMSO median; higher = larger share of this subpopulation than in DMSO controls; conditions: 10 µM; 24 h; SM minimal medium; subpopulation (auxotrophy): Prototroph
# Outline: (§1)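 A Saccharomyces cerevisiae BY4741 community carried four plasmids, each restoring one auxotrophy and encoding a distinct fluorescent protein. It was pre-grown overnight to OD600 1.0, diluted to 0.3, and 70 µl was added to 384-well plates acoustically predosed with library drugs (10 µM final), then grown 24 h in minimal SM medium. Cells were paraformaldehyde-fixed and imaged by automated confocal microscopy, with single-auxotroph fluorescent strains setting thresholds and autofluorescence correction. Each subpopulation's abundance was scored as a z-score against the vehicle-well median.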
# [3] = test system: Saccharomyces cerevisiae BY4741 SeMeCo community; assay: z-score of subpopulation abundance vs DMSO median, subpopulation auxotrophic for M; higher = larger share of this subpopulation than in DMSO controls; conditions: 10 µM; 24 h; SM minimal medium; subpopulation (auxotrophy): M
# Outline: as §1
# [4] = test system: Saccharomyces cerevisiae BY4741 SeMeCo community; assay: z-score of subpopulation abundance vs DMSO median, subpopulation auxotrophic for L; higher = larger share of this subpopulation than in DMSO controls; conditions: 10 µM; 24 h; SM minimal medium; subpopulation (auxotrophy): L
# Outline: as §1
# [5] = test system: Saccharomyces cerevisiae BY4741 SeMeCo community; assay: z-score of subpopulation abundance vs DMSO median, subpopulation auxotrophic for U; higher = larger share of this subpopulation than in DMSO controls; conditions: 10 µM; 24 h; SM minimal medium; subpopulation (auxotrophy): U
# Outline: as §1
# [6] = test system: Saccharomyces cerevisiae BY4741 SeMeCo community; assay: z-score of subpopulation abundance vs DMSO median, subpopulation auxotrophic for H; higher = larger share of this subpopulation than in DMSO controls; conditions: 10 µM; 24 h; SM minimal medium; subpopulation (auxotrophy): H
# Outline: as §1
# [7] = test system: Saccharomyces cerevisiae BY4741 SeMeCo community; assay: z-score of subpopulation abundance vs DMSO median, subpopulation auxotrophic for LU; higher = larger share of this subpopulation than in DMSO controls; conditions: 10 µM; 24 h; SM minimal medium; subpopulation (auxotrophy): LU
# Outline: as §1
# [8] = test system: Saccharomyces cerevisiae BY4741 SeMeCo community; assay: z-score of subpopulation abundance vs DMSO median, subpopulation auxotrophic for LM; higher = larger share of this subpopulation than in DMSO controls; conditions: 10 µM; 24 h; SM minimal medium; subpopulation (auxotrophy): LM
# Outline: as §1
# [9] = test system: Saccharomyces cerevisiae BY4741 SeMeCo community; assay: z-score of subpopulation abundance vs DMSO median, subpopulation auxotrophic for HM; higher = larger share of this subpopulation than in DMSO controls; conditions: 10 µM; 24 h; SM minimal medium; subpopulation (auxotrophy): HM
# Outline: as §1
# [10] = test system: Saccharomyces cerevisiae BY4741 SeMeCo community; assay: z-score of subpopulation abundance vs DMSO median, subpopulation auxotrophic for HU; higher = larger share of this subpopulation than in DMSO controls; conditions: 10 µM; 24 h; SM minimal medium; subpopulation (auxotrophy): HU
# Outline: as §1
# [11] = test system: Saccharomyces cerevisiae BY4741 SeMeCo community; assay: z-score of subpopulation abundance vs DMSO median, subpopulation auxotrophic for UM; higher = larger share of this subpopulation than in DMSO controls; conditions: 10 µM; 24 h; SM minimal medium; subpopulation (auxotrophy): UM
# Outline: as §1
# [12] = test system: Saccharomyces cerevisiae BY4741 SeMeCo community; assay: z-score of subpopulation abundance vs DMSO median, subpopulation auxotrophic for HL; higher = larger share of this subpopulation than in DMSO controls; conditions: 10 µM; 24 h; SM minimal medium; subpopulation (auxotrophy): HL
# Outline: as §1
# [13] = test system: Saccharomyces cerevisiae BY4741 SeMeCo community; assay: z-score of subpopulation abundance vs DMSO median, subpopulation auxotrophic for HLU; higher = larger share of this subpopulation than in DMSO controls; conditions: 10 µM; 24 h; SM minimal medium; subpopulation (auxotrophy): HLU
# Outline: as §1
# [14] = test system: Saccharomyces cerevisiae BY4741 SeMeCo community; assay: z-score of subpopulation abundance vs DMSO median, subpopulation auxotrophic for HLM; higher = larger share of this subpopulation than in DMSO controls; conditions: 10 µM; 24 h; SM minimal medium; subpopulation (auxotrophy): HLM
# Outline: as §1
# [15] = test system: Saccharomyces cerevisiae BY4741 SeMeCo community; assay: z-score of subpopulation abundance vs DMSO median, subpopulation auxotrophic for HLUM; higher = larger share of this subpopulation than in DMSO controls; conditions: 10 µM; 24 h; SM minimal medium; subpopulation (auxotrophy): HLUM
# Outline: as §1
# [16] = test system: Saccharomyces cerevisiae BY4741 SeMeCo community; assay: z-score of subpopulation abundance vs DMSO median, subpopulation auxotrophic for LUM; higher = larger share of this subpopulation than in DMSO controls; conditions: 10 µM; 24 h; SM minimal medium; subpopulation (auxotrophy): LUM
# Outline: as §1
# [17] = test system: Saccharomyces cerevisiae BY4741 SeMeCo community; assay: z-score of subpopulation abundance vs DMSO median, subpopulation auxotrophic for HUM; higher = larger share of this subpopulation than in DMSO controls; conditions: 10 µM; 24 h; SM minimal medium; subpopulation (auxotrophy): HUM
# Outline: as §1
Compound,mean cell size [1],z-score of prototroph abundance [2],z-score of subpopulation abundance [3],z-score of subpopulation abundance [4],z-score of subpopulation abundance [5],z-score of subpopulation abundance [6],z-score of subpopulation abundance [7],z-score of subpopulation abundance [8],z-score of subpopulation abundance [9],z-score of subpopulation abundance [10],z-score of subpopulation abundance [11],z-score of subpopulation abundance [12],z-score of subpopulation abundance [13],z-score of subpopulation abundance [14],z-score of subpopulation abundance [15],z-score of subpopulation abundance [16],z-score of subpopulation abundance [17]
COC(=O)Nc1nc2cc(Sc3ccccc3)ccc2[nH]1 [Fenbendazole],12.3 ± 0.23,0.03,0.61,0.52,-0.17,0.06,-0.67,0.66,0.22,-0.37,0.27,0.48,-0.08,-0.31,-0.28,–,–
CCCCCOc1ccc(-c2cc(-c3ccc(C(=O)N[C@H]4C[C@@H](O)[C@@H](O)NC(=O)[C@@H]5[C@@H](O)[C@@H](C)CN5C(=O)[C@H]([C@H](O)CC(N)=O)NC(=O)[C@H]([C@H](O)[C@@H](O)c5ccc(O)c(OS(=O)(=O)O)c5)NC(=O)[C@@H]5C[C@@H](O)CN5C(=O)[C@H]([C@@H](C)O)NC4=O)cc3)no2)cc1 [Micafungin Sodium],12.4 ± 0.26,-14.6,-8.01,5.22,-1.73,27.4,1.46,–,1.38,13.2,1.81,42.5,12,61.8,86.5,4.1,–
CCn1cc(C(=O)O)c(=O)c2cc(F)c(N3CCN(C)CC3)cc21 [Pefloxacin Mesylate],12.48 ± 0.059,0.1,-0.16,-0.33,0.14,-0.3,-0.06,0,0.05,-0.36,-0.04,0,-0.54,–,-0.95,0.18,-0.57
COc1c(N2CCNC(C)C2)c(F)cc2c(=O)c(C(=O)O)cn(C3CC3)c12 (stereo unspecified) [Gatifloxacin],–,-0.15,-0.13,-0.51,–,-0.44,0.36,-0.79,-0.89,0.38,0.32,-0.93,-0.36,-0.34,-0.38,-0.33,–
COc1cc2c(cc1OC)C(=O)C(CC1CCN(Cc3ccccc3)CC1)C2 (stereo unspecified) [Donepezil],12.14 ± 0.068,-0.18,1.61,0.86,-1.17,-0.21,0.06,0.51,0.52,-0.92,-0.49,0.47,-0.33,–,0.22,0.47,-0.13
